Screens from PubChem.
CHT PAM: human CHT allosteric activation; Q9GZV3; B-score at 10 µM; 310,000 compounds, 0.49% hits; CHT-expressing cells, membrane potential dye, choline EC20; hits give high values; LV-AA mutant CHT in HEK293 cells;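 active = initial fluorescence not abnormally high and integrated response B-score, plate-corrected, over 3 SD above library mean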
CHT block: inhibitors of human choline transporter CHT. Q9GZV3. CHT-expressing cells, membrane potential dye, choline response; hits give low values. B-score at 10 µM. 310,000 compounds, 0.86% hits;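 active = B-score over 3 SD under the library average, and starting fluorescence ratio not unusually high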;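 note: choline stimulus applied at its EC90 after an EC20 pre-addition; B-score computed on integrated fluorescence ratio after choline addition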
ANO1 block: inhibitors of mouse TMEM16A calcium-activated chloride channel; Q8BHY3; normalized B-score (activity score, 25-100; higher = stronger inhibition) at 10 µM; HEK293 TMEM16A/YFP iodide influx fluorescence, ionomycin; 310,000 compounds, 1.2% hits;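 active = ratio plate-corrected score three or more library SD toward inhibition, starting fluorescence score within five deviations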;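 note: score derived from kinetic fluorescence span divided by baseline fluorescence per well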
Kir21 inh: Kir2.1 (mouse) channel inhibition. P35561. B-score at 10 µM. HEK293-Kir2.1, FluxOR thallium flux fluorescence; hits give low values. 310,000 compounds, 0.85% hits;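 active = fluorescence ratio B-score at or below minus 3 SD of library scores, with starting-brightness B-score within 2 SD, cut at about -4.2 in these data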;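 note: channel flux triggered by added potassium and thallium sulfate stimulus; B-score of peak minus minimum fluorescence over baseline after thallium stimulus; more negative B-score means stronger Kir2.1 block with less thallium influx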
GPR7 antag: blocks human GPR7 receptor signaling; P48145; GPR7-expressing cells, fluorescence antagonist assay; inhibition, % at 4.4 µM; 290,000 compounds, 1.1% hits; AID 1861; in the data active = inhibition above about 16%, passing the limit was not always enough;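 note: cells stimulated with the agonist NPW; 0% = agonist with vehicle and 100% = vehicle without agonist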
TMEM16A act: mouse TMEM16A channel activation, primary screen; B-score at 10 µM; AID 623877; HEK293 TMEM16A/YFP-H148Q/I152L, iodide quench fluorescence; hits give low values; 340,000 compounds, 0.3% hits;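 active = fluorescence-ratio B-score plate-corrected deviation score at least 3 library SD below zero, with starting fluorescence score within 5 deviations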;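 note: channel opened by trigger with iodide after compound preincubation; score built on the fluorescence ratio of max minus min over baseline; more negative score means more quench and so TMEM16A activation or potentiation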
TMEM16A reconf: reconfirmed blocker of mouse TMEM16A calcium-activated chloride channel. shares compounds with ANO1 block. HEK293 TMEM16A/YFP-H148Q, iodide quench fluorescence; ionomycin added to raise cell calcium. inhibition, % at 10 µM. 2,300 compounds, 39% hits;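 active = mean duplicate percent inhibition, scaled so buffer wells are 0 and the reference blocker 100, over three buffer SD above buffer mean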
HEK293 Ca mobil: alters calcium mobilization in TMEM16A HEK293 cells, counter-screen. shares compounds with ANO1 block. TMEM16A/YFP HEK293, Fluo4 calcium mobilization. calcium response (% of ionomycin), % at 10 µM. 2,300 compounds, 2% hits. AID 652231;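 active = duplicate-averaged calcium signal over 20% of the ionomycin maximum, relative to buffer baseline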;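 note: each well's signal is peak minus trough fluorescence divided by its pre-addition baseline; 0% = buffer wells and 100% = ionomycin wells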
Parental YFP cnt: acts in parental YFP-HEK293 cells lacking TMEM16A, counter-screen; shares compounds with ANO1 block; iodide YFP quench, ionomycin; YFP ratio F(max-min)/F0 at 10 µM; 2,300 tested, under 10 active; AID 652233;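 active = yellow fluorescent protein signal ratio exceeding the buffer control mean by over 5 SD of those controls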;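 note: ratio is mean of duplicate wells from kinetic YFP trace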
ClC-1 rat inh: rat ClC-1 inhibition, TMEM16A specificity screen; shares compounds with ANO1 block; CHO ClC-1-YFP, iodide influx fluorescence quench; iodide control reads 0, buffer control 100; ratio percent, % at 10 µM; 2,300 tested, under 10 active; AID 652236;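 active = duplicate-mean ratio percent above the mean of iodide-only control wells, which defines zero, plus 5 of their SD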;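 note: higher percent means stronger block of ClC-1 iodide influx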
Target sequence (P35524 whole entry, looked up): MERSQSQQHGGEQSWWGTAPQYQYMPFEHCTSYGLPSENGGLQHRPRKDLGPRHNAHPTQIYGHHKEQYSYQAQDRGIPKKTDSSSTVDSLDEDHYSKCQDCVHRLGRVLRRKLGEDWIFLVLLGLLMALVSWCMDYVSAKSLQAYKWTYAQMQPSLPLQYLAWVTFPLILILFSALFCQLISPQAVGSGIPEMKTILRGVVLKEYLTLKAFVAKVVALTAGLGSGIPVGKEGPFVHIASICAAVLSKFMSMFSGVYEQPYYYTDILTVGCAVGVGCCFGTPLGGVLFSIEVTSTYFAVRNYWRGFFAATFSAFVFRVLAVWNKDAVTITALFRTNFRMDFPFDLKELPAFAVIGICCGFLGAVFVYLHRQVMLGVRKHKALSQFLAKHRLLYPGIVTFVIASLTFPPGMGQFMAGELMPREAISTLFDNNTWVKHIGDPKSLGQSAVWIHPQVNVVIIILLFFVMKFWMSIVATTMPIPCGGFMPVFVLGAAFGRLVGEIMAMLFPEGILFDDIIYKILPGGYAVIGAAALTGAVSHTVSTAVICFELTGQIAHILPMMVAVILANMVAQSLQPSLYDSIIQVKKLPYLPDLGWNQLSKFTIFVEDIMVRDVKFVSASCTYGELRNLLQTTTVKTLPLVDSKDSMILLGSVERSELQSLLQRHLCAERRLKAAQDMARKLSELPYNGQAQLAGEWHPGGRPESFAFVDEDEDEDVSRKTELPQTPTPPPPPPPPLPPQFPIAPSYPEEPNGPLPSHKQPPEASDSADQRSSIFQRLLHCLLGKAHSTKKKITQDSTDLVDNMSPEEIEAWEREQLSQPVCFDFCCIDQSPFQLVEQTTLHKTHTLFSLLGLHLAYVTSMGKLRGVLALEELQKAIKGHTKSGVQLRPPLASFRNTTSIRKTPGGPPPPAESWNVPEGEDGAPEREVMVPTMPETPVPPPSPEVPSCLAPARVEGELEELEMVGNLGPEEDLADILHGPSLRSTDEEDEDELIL
Starred values were filed as active, the others as inactive; i = inactive; / = no result given. The list is not random: actives were taken first. Their share in the collection is about 3.7%.

SMILES	CHT PAM	CHT block	ANO1 block	Kir21 inh	GPR7 antag	TMEM16A act	TMEM16A reconf	HEK293 Ca mobil	Parental YFP cnt	ClC-1 rat inh
Cc1cccc(COCC(Cc2ccccc2)N2CCN(C(=O)c3ccc(Cl)c(Cl)c3)CCC2=O)c1 (stereo unspecified)	i	i	i	-0.02	-14	i	/	/	/	/
CCO[C@@H]1OC(C(N)=O)=C[C@H](c2coc3ccccc3c2=O)[C@H]1CCCO	i	i	25*	0.03	/	i	i	i	-1	-8
Cc1cc(C)n(-c2nc(N(c3ccccc3)c3ccccc3)nc(-n3nc(C)cc3C)n2)n1	i	i	100*	-0.62	-8	i	26%*	i	-0.99	-19
O=[N+]([O-])c1cccc(-c2ccc3nnc(SCc4cccnc4)n3n2)c1	/	/	/	/	/	i	/	/	/	/
CCOC(=O)CSc1nc2sc3c(c2c(=O)n1-c1ccc(OCC)cc1)CCN(C)C3	i	i	i	2	8	i	/	/	/	/
Cc1ccc(SC[C@H](C)CN2CC[C@H](C(C)(C)C)CCC2=O)cc1	i	i	100*	-2.1	-14	i	38%*	i	-0.89	0
Cc1cccc(C)c1NC(=S)Nc1ccc(Cl)c(Cl)c1	i	i	i	-0.49	4	i	/	/	/	/
CN(C)CC/C=C1\c2ccc(F)cc2Sc2cc(F)c(Cl)cc21	i	i	i	-3.5	/	i	/	/	/	/
CSCC[C@H](NC(=O)OC(C)(C)C)c1nnc(SCc2ccc(F)cc2)o1	i	i	100*	-3.2	-11	i	i	i	-0.94	-3
C=CCc1ccc(OCCOCCOc2ccccc2[N+](=O)[O-])c(OC)c1	i	i	100*	-1.5	-7	i	i	i	-1.1	-11
CCN(CC)S(=O)(=O)c1cc(NS(=O)(=O)c2cccc(Cl)c2)ccc1C	i	i	25*	-1.3	-18	i	28%*	i	-1	-10
CCc1c(C)nc2nc(SCc3ccccc3Cl)[nH]n2c1=O	i	i	100*	-1	-11	i	26%*	34%*	-1	-29
COc1ccc(-n2nnnc2CNC(=O)C(=O)c2c(C)[nH]c3ccccc23)cc1	i	i	i	-0.59	/	i	/	/	/	/
Cc1nn(-c2ccc(Cl)cc2)c2[nH]c(CCl)cc(=O)c12	i	-9.4*	100*	-0.93	7	i	46%*	i	-1	-10
CC(=O)Oc1ccc(C(=O)Nc2ccc(S(=O)(=O)N3CCOCC3)cc2)cc1	i	i	i	-1.7	-4	i	/	/	/	/
O=C(N/C(=C\c1cccc([N+](=O)[O-])c1)C(=O)N1CCOCC1)c1cccc(Br)c1	i	i	i	0.06	-2	i	/	/	/	/
COCCNC(=S)N=Nc1c(O)[nH]c2ccc([N+](=O)[O-])cc12	i	i	i	-0.33	-7	i	/	/	/	/
C[C@H]1CC[C@H]2C(=O)N3[C@H](c4cccc(N5CCCC5=O)c4)[C@@H](C)CC[C@H]3C(=O)N2[C@@H]1c1cccc(N2CCCC2=O)c1	i	i	i	0.67	-8	/	/	/	/	/
CC(/C=C1\SC(=S)N(NC(=O)c2ccc(C)cc2)C1=O)=C\c1ccccc1	i	i	i	-1.6	-7	i	/	/	/	/
Cc1sc2ncnc(N3CCN(S(=O)(=O)c4ccc(Br)cc4)CC3)c2c1C	i	i	25*	0.08	-15	i	30%*	i	-0.99	-23
COc1ccc(OC)c(S(=O)(=O)N2CCC(C(=O)N3CCCC3)CC2)c1	i	i	i	-0.02	-6	i	/	/	/	/
Cn1nc(C(F)(F)F)c(/C=N/OC(=O)c2ccccc2)c1Sc1ccc(Cl)cc1	i	i	25*	0.72	-11	i	i	i	-1.1	-8
